Results filed as inconclusive are left out. The source made the active and inactive calls. The call rests on the fitted dose curve; in most records, active means well fitted cell-killing curve with a large enough effect; inconclusive means small, poorly fitted or top-dose-only effect, or effect the other way; inactive means flat fitted curve, though single readings scatter. Where a SMILES comes first, the peptide text is derived from it. The star is where a group is joined. Hexanoyl = CCCCCC(=O)*
How the values were obtained:
Assay in all cases: Primary qHTS to identify gynecologic anti-cancer compounds using libraries of approved drugs and bioactive compounds (AID 1345084); further: nearly all actives have a fitted effect of over 55% in size
C33A = details: Gynecologic cancer cell panel viability, ATPlite luminescence, 48 h; series mostly up to 57.5 µM
Procedure, shortened: (§1)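 Cell viability after 48 h drug treatment, ATPlite luminescence readout; five doses.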

CAOV3 = details: Gynecologic cancer cell panel viability, ATPlite luminescence, 48 h; series mostly up to 57.5 µM
Procedure, shortened: as §1

CASKI = details: Gynecologic cancer cell panel viability, ATPlite luminescence, 48 h; series mostly up to 57.5 µM
Procedure, shortened: as §1

Es-2 = details: Gynecologic cancer cell panel viability, ATPlite luminescence, 48 h; series mostly up to 57.5 µM
Procedure, shortened: as §1

HeLa = details: Gynecologic cancer cell panel viability, ATPlite luminescence, 48 h; series mostly up to 57.5 µM
Procedure, shortened: as §1

Hek293T = details: Gynecologic cancer cell panel viability, ATPlite luminescence, 48 h, control line for the selectivity index; series mostly up to 57.5 µM
Procedure, shortened: as §1

JEG-3 = details: Gynecologic cancer cell panel viability, ATPlite luminescence, 48 h; series mostly up to 57.5 µM
Procedure, shortened: as §1

OV90 = details: Gynecologic cancer cell panel viability, ATPlite luminescence, 48 h; series mostly up to 57.5 µM
Procedure, shortened: as §1

PA-1 = details: Gynecologic cancer cell panel viability, ATPlite luminescence, 48 h; series mostly up to 57.5 µM
Procedure, shortened: as §1

Tov-21-G = details: Gynecologic cancer cell panel viability, ATPlite luminescence, 48 h; series mostly up to 57.5 µM
Procedure, shortened: as §1

Tov112D = details: Gynecologic cancer cell panel viability, ATPlite luminescence, 48 h; series mostly up to 57.5 µM
Procedure, shortened: as §1

SKOV3 = details: Gynecologic cancer cell panel viability, ATPlite luminescence, 48 h; series mostly up to 57.5 µM
Procedure, shortened: as §1

Measured: Potency

COc1cc2c(c(O)c1OC/C=C(\C)CC/C=C(/C)CCC=C(C)C)CN(C(CCC(=O)O)C(=O)O)C2=O (stereo unspecified)
not listed: SKOV3
inactive: all other assays above

CC1(C)CC[C@]2(C(=O)O[C@@H]3O[C@H](CO)[C@@H](O)[C@H](O)[C@H]3O)[C@H](O)C[C@]3(C)C(=CCC4[C@@]5(C)CC[C@H](O[C@@H]6OC[C@@H](O)[C@H](O)[C@H]6O)[C@@](C)(C(=O)O)C5CC[C@]43C)[C@@H]2C1 (stereo partly specified)
inactive: all assays above

C=C(C)[C@H]1CC[C@]2(C(=O)O)CC[C@]3(C)C(CCC4[C@@]5(C)CCC(=O)C(C)(C)C5CC[C@]43C)C12 (stereo partly specified)
not listed: SKOV3
inactive: all other assays above

COc1cncc(C#Cc2ccccn2)c1
inactive: all assays above

CC(C)=CCc1c(O)cc2oc3cc(C)cc(O)c3c2c1C
inactive: all assays above

CC1=CC2=C(C)C(=O)C(C)(O)C(O)C2CO1 (stereo unspecified)
not listed: SKOV3
inactive: all other assays above

CC(C)=C1CC2[C@](C)(CC[C@@H](OC(=O)C3(C)OC3C)[C@@]2(C)O)CC1=O (stereo partly specified)
inactive: all assays above

COC(=O)C1=CO[C@@H](O[C@@H]2O[C@H](CO)[C@@H](O)[C@H](O)[C@H]2O)[C@@H]2C(CO)=CC[C@H]12
inactive: all assays above

Cc1cc(C(=O)N2Cc3cnn(C)c3Nc3ccccc32)ccc1CNC(=O)N1CCN(Cc2cc(O)cc(O)c2)CC1
not listed: SKOV3
inactive: all other assays above

CC1(C)CC[C@]2(C(=O)O)CC[C@]3(C)C(=CCC4[C@@]5(C)C[C@@H](O)[C@H](O)[C@@](C)(CO)C5[C@H](O)C[C@]43C)[C@@H]2C1 (stereo partly specified)
not listed: SKOV3
inactive: all other assays above

CC1CCCCCCCc2cc(O)cc(O)c2C(=O)O1 (stereo unspecified)
not listed: SKOV3
inactive: all other assays above

CC(C)[C@](O)(c1ccc2cc(OC(F)F)c(OC(F)F)cc2c1)c1cn[nH]n1
not listed: SKOV3
inactive: all other assays above

CCCCCC(=O)N1CCC[C@H]1C(=O)N[C@@H](Cc1ccc(O)cc1)C(=O)OC (Hexanoyl-Pro-Tyr-OMe)
not listed: SKOV3
inactive: all other assays above

C[C@@H]1O[C@@H](O[C@@H]2\C=C/C=C\C=C/C=C\C[C@H](C)OC(=O)/C=C\[C@H]3O[C@@H]3C[C@H](O)C[C@]3(O)C[C@@H](O)[C@@H](C(=O)O)[C@H](C2)O3)[C@H](O)[C@H](N)[C@@H]1O
not listed: SKOV3
inactive: all other assays above

O=C(O)c1cccc(CN2C(=O)/C(=C(\c3ccccc3)c3ccc(Cl)cc3)c3ccccc32)c1
not listed: SKOV3
inactive: all other assays above

CCCC(C(=O)O)c1c(C)nc2ccc(Cl)cc2c1-c1ccccc1 (stereo unspecified)
not listed: SKOV3
inactive: all other assays above

Reference: PubChem BioAssay (NCATS)
